Results filed as inconclusive are left out. The source made the active and inactive calls. Unless noted, calls come from the whole dose curve; as a rule, active = well fitted curve in the direction sought with a large enough effect; inconclusive = small, poorly fitted or top-dose-only effect, or another doubt; inactive = no such curve, though single readings can be large; an effect the other way counts as inactive or inconclusive.
Columns and labels:
[1] = Counterscreen for APE1 Inhibitors: Fluorescent Dye Displacement Validation Assay (AID 1707)
How it was run: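 Thiazole Orange displacement from dsDNA: 250 nM ThO with 50 nM TAMRA-labelled abasic-site (tetrahydrofuran) duplex in 50 mM Tris-HCl pH7.5, 50mM NaCl, 2 mM MgCl2, 0.01% Tween-20. Loss of endpoint fluorescence (ex 480 nm, em 540 nm) flags DNA binders.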

[2] = biological target: Endonuclease 4 (Escherichia coli (strain K12)) (UniProt P0A6C1); experiment: Counterscreen for APE1 Inhibitors: qHTS Validation Assay for Inhibitors of Endonuclease IV (AID 1708)
How it was run: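 2 nM enzyme was preincubated with compounds for 15 min at room temperature in 50 mM Tris-HCl pH 7.5, 50 mM NaCl, 2 mM MgCl2, 1 mM DTT, 0.01% Tween-20. 50 nM THF-abasic TAMRA/BHQ-2 duplex substrate started the reaction.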

[3] = qHTS for differential inhibitors of proliferation of Plasmodium falciparum line 7G8 (AID 1815);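 note: parasite growth measured after three days of incubation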
[4] = qHTS for differential inhibitors of proliferation of Plasmodium falciparum line 3D7 (AID 1876);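 note: parasite growth measured after three days of culture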
[5] = qHTS for differential inhibitors of proliferation of Plasmodium falciparum line D10 (AID 1877);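 note: parasites grown with compound for 72 h before DNA staining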
[6] = qHTS for differential inhibitors of proliferation of Plasmodium falciparum line Dd2 (AID 1882); conditions: Potency: Plasmodium falciparum Dd2 proliferation inhibition;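 note: series mostly up to about 29 µM; compound exposure of 72 h on infected erythrocytes; nearly all actives have a fitted effect of over 65% in size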
How it was run: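 SYBR Green I DNA fluorescence read-out, ex 485/em 535 nm. Signals were normalized to 0.29 uM artemisinin and DMSO wells, then corrected using vehicle-only plates flanking each stack. Parasite growth ran 72 h in erythrocytes before lysis.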

[7] = qHTS for differential inhibitors of proliferation of Plasmodium falciparum line HB3 (AID 1886); conditions: Potency: Plasmodium falciparum HB3 proliferation inhibition;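 note: parasites grown with compound for 72 h before SYBR Green readout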
[8] = qHTS Assay for Modulators of Human Peripheral Myelin Protein 22 (PMP22) Expression/Activity (AID 1967; active = well fitted curve in the direction sought with a large enough effect in the signal ratio; the % refers to the signal ratio)
How it was run: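 MSC80 mouse Schwann cells stably carrying Pmp22 promoter–green click beetle luciferase plus EF-alpha–red luciferase control were dosed for 24h at 37 °C. Dual-colour luminescence was filter-overlap corrected; %Activity came from green/red ratio versus untreated cells.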

[9] = biological target: ATP-dependent DNA helicase Q1 (Homo sapiens) (UniProt P46063); experiment: qHTS Validation Assay for Inhibitors of RecQ-Like Dna Helicase 1 (RECQ1) (AID 2353)
How it was run: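 50 nM RECQ1T1 preincubated 15 min with compound in Tris pH 8.0 buffer with MgCl2, DTT, Tween-20 and 2.5 ug/ml poly(dI-dC); started with 200 nM TAMRA/BHQ-2 forked duplex and 2 mM ATP. Unwinding read as fluorescence (525/598 nm), two reads 2 h apart.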

[10] = biological target: RecQ-like DNA helicase BLM (Homo sapiens) (UniProt P54132); experiment: qHTS Validation Assay for Inhibitors of Bloom's syndrome helicase (BLM) (AID 2364)
How it was run: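 BLM 50 nM in 25 mM Tris-HCl pH 8.0, 5 mM NaCl, 2 mM MgCl2, 1 mM DTT, 0.01% Tween-20, 2.5 ug/ml poly(dI-dC); 15 min cpd preinc, RT. Start: 200 nM forked DNA + 2 mM ATP (final). TAMRA read, 2 reads 2 h apart.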

[11] = Validation screen for small molecules that induce DNA re-replication in MCF 10A normal breast cells (AID 463097); note: nearly all actives have a fitted effect of over 60% in size
How it was run: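 Readout: Hoechst nuclear fluorescence intensity, 405 ex / 500-530 em, by scanning plate imager; re-replication scored as increase in nuclei with elevated DNA content. Cells exposed to compound 48 hr, 37 C, 5% CO2 beforehand.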

[12] = Quantitative high throughput screen for delayed death inhibitors of the malarial parasite plastid, 96 hour incubation (AID 488745);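 note: luciferase-expressing P. falciparum in erythrocytes at 2% hematocrit and 0.1% parasitemia; series mostly up to about 29 µM; nearly all actives have a fitted effect of over 70% in size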
How it was run: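 Growth of reporter-bearing P. falciparum in red cells is measured after 96 h with compound, covering two erythrocytic cycles. Luminescence from the integrated luciferase serves as the growth signal.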

[13] = Quantitative high throughput screen for delayed death inhibitors of the malarial parasite plastid, 48 hour incubation (AID 488752); note: nearly all actives have a fitted effect of over 65% in size
How it was run: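 One parasite generation (48 h, 37 C, 5% CO2) of luciferase-reporter P. falciparum in erythrocytes is run with test compound; decreased luminescence indicates inhibited growth.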

[14] = biological target: M-phase phosphoprotein 8 (Homo sapiens) (UniProt Q99549); experiment: qHTS Validation Assay for Inhibitors for MPP8 Chromodomain Interactions with Methylated Histone Tails (AID 488949);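 note: AlphaScreen signal from MPP8 chromodomain bound to biotinylated H3K9me3 peptide; top concentration of the series differs between compounds; nearly all actives have a fitted effect of over 55% in size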
How it was run: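 MPP8 (50 nM) was preincubated with biotinylated H3(1-18)K9me3 peptide (50 nM) in PBS pH 7.4, 0.01% Tween-20 for 30 min at room temperature, then with compounds for 30 min; binding was detected by AlphaScreen.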

[15] = biological target: Transient receptor potential cation channel subfamily V member 1 (Homo sapiens) (UniProt Q8NER1); experiment: HTS Assay for Compounds that Act as Enhancers of the Vanilloid Receptor 1 (AID 488979)
How it was run: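 TRPV1-expressing cells loaded with Fluo-8 calcium dye; compounds added and calcium influx read kinetically for 3 min (agonist phase), then capsaicin at EC20 added and read 2 min more for enhancement. Fluorescence ex 480/em 520 nm.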

[16] = biological target: Thyrotropin receptor (Homo sapiens) (UniProt P16473); experiment: qHTS Assay for Antagonists of the Thyroid Stimulating Hormone Receptor (AID 488980); note: series mostly up to about 58 µM
How it was run: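 HEK293 cells transfected with human TSHR, suspended in HEPES-buffered HBSS with 70 uM RO 20-1724, were treated with compounds plus TSH at EC80 (4 nM final). cAMP was measured by competitive HTRF (cryptate anti-cAMP antibody, cAMP-d2 acceptor).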

[17] = biological target: Galactokinase (Homo sapiens) (UniProt P51570); experiment: qHTS Validation Assay for Inhibitors of Human Galactokinase (GALK) (AID 493189)
How it was run: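 GALK (5 nM) with 35 uM ATP and 100 uM galactose in HEPES pH8.0, MgCl2, NaCl, DTT, BSA; 1 h at room temperature. Residual ATP read by Kinase-Glo Plus luminescence after 10 min.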

[18] = Validation screen for small molecules that induce DNA re-replication in SW480 colon adenocarcinoma cells (AID 504364)
How it was run: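 Cells are treated 48 hr with test compound, stained 40 min with Hoechst at 37 C, and scanned for nuclear fluorescence; compounds inducing re-replication increase nuclei with elevated intensity.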

[19] = biological target: DNA dC->dU-editing enzyme APOBEC-3G (Homo sapiens) (UniProt Q9HC16); experiment: qHTS for inhibitors of Vif-A3G interactions: Validation (AID 588379)
How it was run: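 HeLa cells stably expressing Vif and A3G-eYFP, 700 cells/well, incubated overnight at 37 deg C, then exposed to compound overnight at 37 deg C. Inhibition of Vif-mediated degradation read as increased yellow fluorescence (Ex 488/Em 500-530) by laser-scanning cytometry.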

[20] = biological target: Voltage-gated inwardly rectifying potassium channel KCNH2 (Homo sapiens) (UniProt Q12809); experiment: qHTS Assay for Small Molecule Inhibitors of the Human hERG Channel Activity (AID 588834);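 note: top concentration of the series differs between compounds; lower thallium flux fluorescence means stronger hERG block; nearly all actives have a fitted effect of over 50% in size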
How it was run: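 U2OS cells transduced with hERG via BacMam (MOI ~100), plated 2000/well, loaded with FluxOR thallium dye, compound ~10 min, then stimulation buffer; fluorescence decrease read kinetically; AC50 from Hill fits.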

[21] = system: Zika virus NS2B-NS3 protease; experiment: Primary screen GU AMC qHTS for Zika virus inhibitors (AID 1347154); note: nearly all actives have a fitted effect of over 70% in size
How it was run: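 Unlinked Zika NS2B hydrophilic domain/NS3 protease domain noncovalent complex (25 nM final) in 10 mM Tris-HCl pH 8.0, 0.01% Tween 20, with AMC peptide substrate. Fluorescence (ex 340, em 450 nm) change over 15 min, room temperature; percent inhibition fitted to 4-parameter Hill equation.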

[22] = Primary qHTS for small molecule stabilizers of the endoplasmic reticulum resident proteome: Secreted ER Calcium Modulated Protein (SERCaMP) assay (AID 1508630)
How it was run: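 GLuc-SERCaMP-expressing SH-SY5Y cells, pretreated 16 h with compound, are challenged with thapsigargin to empty ER calcium stores; after 4 h, coelenterazine is added directly to the medium and luminescence is imaged.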

Measured: Potency

Galactokinase (Homo sapiens), sequence (P51570 whole entry, looked up): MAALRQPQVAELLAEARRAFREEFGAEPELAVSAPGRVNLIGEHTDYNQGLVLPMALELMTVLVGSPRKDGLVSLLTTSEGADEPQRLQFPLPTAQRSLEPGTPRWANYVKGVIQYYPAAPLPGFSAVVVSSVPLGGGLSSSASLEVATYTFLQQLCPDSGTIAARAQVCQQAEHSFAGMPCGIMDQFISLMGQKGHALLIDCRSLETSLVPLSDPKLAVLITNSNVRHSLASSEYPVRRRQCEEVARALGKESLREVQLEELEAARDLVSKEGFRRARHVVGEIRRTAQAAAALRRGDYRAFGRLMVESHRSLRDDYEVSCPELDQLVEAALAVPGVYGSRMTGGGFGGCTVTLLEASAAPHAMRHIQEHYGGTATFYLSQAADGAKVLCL
Thyrotropin receptor (Homo sapiens), sequence (P16473 whole entry, looked up): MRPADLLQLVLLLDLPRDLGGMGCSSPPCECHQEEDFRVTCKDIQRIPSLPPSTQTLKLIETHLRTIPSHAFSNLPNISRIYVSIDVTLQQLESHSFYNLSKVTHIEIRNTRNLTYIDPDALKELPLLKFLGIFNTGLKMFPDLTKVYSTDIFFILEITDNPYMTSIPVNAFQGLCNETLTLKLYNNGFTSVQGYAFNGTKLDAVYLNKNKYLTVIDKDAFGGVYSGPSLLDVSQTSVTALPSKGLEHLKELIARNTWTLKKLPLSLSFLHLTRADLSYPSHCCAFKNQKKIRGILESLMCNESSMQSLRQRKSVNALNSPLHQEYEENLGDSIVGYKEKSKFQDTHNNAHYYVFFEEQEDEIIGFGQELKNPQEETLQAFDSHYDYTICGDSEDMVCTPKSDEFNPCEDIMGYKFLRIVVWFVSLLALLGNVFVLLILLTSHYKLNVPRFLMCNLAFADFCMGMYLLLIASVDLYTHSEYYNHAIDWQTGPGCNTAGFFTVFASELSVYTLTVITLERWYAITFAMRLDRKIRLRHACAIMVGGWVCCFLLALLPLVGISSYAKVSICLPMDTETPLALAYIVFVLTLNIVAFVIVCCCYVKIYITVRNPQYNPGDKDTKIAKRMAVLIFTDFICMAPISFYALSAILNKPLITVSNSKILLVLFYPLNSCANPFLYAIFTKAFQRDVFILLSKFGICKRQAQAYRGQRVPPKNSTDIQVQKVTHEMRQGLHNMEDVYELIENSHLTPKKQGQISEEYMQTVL
DNA dC->dU-editing enzyme APOBEC-3G (Homo sapiens), sequence (Q9HC16 whole entry, looked up): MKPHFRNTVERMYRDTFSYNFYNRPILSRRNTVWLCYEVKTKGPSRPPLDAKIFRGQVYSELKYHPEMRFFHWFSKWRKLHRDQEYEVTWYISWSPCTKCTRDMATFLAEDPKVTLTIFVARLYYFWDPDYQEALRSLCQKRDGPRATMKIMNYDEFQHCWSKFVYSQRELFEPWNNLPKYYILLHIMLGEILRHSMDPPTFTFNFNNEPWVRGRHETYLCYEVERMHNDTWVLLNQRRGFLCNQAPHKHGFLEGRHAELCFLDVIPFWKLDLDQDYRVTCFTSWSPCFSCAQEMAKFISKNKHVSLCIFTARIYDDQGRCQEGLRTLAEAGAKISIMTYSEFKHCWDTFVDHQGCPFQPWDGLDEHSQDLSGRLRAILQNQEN
Transient receptor potential cation channel subfamily V member 1 (Homo sapiens), sequence (Q8NER1 whole entry, looked up): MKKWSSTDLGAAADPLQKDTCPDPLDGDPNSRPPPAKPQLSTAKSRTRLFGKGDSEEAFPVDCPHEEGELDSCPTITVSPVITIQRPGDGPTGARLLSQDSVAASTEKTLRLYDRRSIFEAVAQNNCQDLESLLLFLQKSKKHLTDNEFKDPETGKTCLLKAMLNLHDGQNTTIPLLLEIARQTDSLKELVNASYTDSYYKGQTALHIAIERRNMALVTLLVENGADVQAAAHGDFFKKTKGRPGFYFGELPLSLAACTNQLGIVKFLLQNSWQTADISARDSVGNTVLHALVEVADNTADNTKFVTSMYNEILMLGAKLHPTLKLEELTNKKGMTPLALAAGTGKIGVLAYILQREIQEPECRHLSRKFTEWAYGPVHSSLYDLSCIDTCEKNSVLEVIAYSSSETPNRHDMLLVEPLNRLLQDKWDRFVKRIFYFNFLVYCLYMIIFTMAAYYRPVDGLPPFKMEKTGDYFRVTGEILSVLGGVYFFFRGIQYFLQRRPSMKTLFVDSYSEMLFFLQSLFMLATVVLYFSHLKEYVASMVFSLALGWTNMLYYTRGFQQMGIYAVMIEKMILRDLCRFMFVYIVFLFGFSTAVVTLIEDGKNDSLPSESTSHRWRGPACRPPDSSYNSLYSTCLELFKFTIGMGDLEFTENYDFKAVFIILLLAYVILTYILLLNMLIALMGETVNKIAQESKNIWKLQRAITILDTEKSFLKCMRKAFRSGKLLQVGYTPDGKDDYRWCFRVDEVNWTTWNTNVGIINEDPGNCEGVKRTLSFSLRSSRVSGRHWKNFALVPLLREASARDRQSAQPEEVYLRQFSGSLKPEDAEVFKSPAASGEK
RecQ-like DNA helicase BLM (Homo sapiens), sequence (P54132 whole entry, looked up): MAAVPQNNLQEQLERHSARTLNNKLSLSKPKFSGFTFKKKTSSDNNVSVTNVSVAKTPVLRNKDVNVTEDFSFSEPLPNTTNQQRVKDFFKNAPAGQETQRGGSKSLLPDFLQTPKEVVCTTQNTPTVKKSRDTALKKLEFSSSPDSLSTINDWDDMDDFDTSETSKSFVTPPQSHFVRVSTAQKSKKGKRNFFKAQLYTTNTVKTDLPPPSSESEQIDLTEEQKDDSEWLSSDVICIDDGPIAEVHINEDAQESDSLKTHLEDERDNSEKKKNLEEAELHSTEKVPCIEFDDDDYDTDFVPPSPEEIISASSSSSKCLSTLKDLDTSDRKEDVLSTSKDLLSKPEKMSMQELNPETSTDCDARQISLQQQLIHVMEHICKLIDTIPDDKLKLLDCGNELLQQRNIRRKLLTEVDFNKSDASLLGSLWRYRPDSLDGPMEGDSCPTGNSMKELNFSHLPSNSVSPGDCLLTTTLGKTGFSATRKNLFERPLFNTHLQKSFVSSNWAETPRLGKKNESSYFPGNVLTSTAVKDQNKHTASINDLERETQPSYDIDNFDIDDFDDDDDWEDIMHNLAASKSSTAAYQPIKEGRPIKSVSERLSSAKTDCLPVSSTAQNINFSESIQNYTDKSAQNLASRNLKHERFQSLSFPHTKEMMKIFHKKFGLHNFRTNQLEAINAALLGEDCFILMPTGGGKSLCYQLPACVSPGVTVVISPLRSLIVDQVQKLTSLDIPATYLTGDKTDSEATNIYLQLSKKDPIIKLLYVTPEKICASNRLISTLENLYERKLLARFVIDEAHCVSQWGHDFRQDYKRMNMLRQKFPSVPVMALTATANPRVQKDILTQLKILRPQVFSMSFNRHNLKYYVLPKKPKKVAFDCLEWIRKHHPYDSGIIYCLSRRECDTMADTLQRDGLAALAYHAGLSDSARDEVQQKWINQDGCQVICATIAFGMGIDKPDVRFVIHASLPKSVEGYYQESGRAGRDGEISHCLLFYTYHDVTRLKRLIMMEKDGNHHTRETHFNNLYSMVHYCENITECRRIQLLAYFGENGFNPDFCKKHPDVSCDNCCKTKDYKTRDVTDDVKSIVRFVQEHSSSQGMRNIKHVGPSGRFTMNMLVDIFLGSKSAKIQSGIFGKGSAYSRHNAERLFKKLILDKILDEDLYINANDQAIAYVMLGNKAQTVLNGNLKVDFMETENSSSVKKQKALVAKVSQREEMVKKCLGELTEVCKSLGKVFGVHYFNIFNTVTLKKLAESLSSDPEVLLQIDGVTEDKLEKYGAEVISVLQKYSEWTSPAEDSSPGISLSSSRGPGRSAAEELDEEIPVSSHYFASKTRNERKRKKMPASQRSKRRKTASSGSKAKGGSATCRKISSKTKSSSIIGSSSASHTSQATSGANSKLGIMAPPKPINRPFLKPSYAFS
M-phase phosphoprotein 8 (Homo sapiens), sequence (Q99549 whole entry, looked up): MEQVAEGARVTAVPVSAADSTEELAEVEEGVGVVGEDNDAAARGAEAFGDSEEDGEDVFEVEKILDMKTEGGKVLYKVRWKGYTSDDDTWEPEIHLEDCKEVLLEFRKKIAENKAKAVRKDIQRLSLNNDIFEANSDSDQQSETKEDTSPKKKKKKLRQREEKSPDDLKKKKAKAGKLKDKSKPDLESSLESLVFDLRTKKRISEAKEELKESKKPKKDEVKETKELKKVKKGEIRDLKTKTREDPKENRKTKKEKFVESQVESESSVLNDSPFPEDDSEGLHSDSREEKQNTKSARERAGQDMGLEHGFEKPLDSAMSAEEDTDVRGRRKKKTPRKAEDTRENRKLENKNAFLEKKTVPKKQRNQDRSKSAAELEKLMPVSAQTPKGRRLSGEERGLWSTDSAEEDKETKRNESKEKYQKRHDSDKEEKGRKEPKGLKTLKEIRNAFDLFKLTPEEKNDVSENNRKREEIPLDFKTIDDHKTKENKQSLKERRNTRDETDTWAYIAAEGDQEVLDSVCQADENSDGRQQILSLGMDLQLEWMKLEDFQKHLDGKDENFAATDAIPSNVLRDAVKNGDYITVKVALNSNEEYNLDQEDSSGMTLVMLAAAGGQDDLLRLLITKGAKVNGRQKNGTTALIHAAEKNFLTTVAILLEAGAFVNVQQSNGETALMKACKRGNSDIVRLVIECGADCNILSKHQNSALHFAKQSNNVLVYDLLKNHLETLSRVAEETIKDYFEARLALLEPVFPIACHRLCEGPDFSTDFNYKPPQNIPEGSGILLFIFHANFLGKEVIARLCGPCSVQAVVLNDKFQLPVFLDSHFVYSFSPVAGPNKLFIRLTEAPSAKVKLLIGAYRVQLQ

CC(N)=NCc1cccc(CN)c1
inactive: [1] | [2] | [3] | [4] | [5] | [6] | [7] | [8] | [9] | [10] | [11] | [12] | [13] | [14] | [15] | [16] | [17] | [18] | [19] | [20] | [21] | [22]
